“And” between values parts separate entries of the source, which are not always exact repeats. Identical values can stand only once. The source made the active and inactive calls.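 Rule for the calls: active = compounds whose cell count with miR-34 switched on is under 0.7 times the count with it off; inactive = the rest.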
Assay: sensitizers of A549 cells to miR-34 induction, primary screen, imaging, A549 dox-inducible miR-34, nuclei and caspase counts (AID 1347080); note: test concentration not given here
Details: A549 miR-34 inducible, Hoechst nuclei count, 48 h; stronger effect = lower value; cell number ratio, induced over uninduced
In the case of `NS(=O)(=O)c1ccc(CCC(=O)O)cc1`, the fold change is reported as 0.881 (inactive). With `O=C(O)CCCCc1ccccc1` the fold change was 0.916 (inactive). For `O=c1[nH]cnc2c1ncn2C1CCC(CO)O1` (stereo unspecified), the fold change was 0.874 (inactive) and 0.873 (inactive). In the case of `Cc1cc(-c2cnn(C)c2)nc(N)n1`, the fold change is reported as 0.853 (inactive). With `O=C(O)c1ccccc1C(=O)O` the fold change was 0.874 (inactive). With `O=C(O)c1cnn(-c2ccccc2)c1` the fold change was 0.883 (inactive). For `CC1OC(OCC2OC(Oc3c(-c4ccc(O)c(O)c4)oc4cc(O)cc(O)c4c3=O)C(O)C(O)C2O)C(O)C(O)C1O` (stereo unspecified), the fold change was 0.944 (inactive) and 0.91 (inactive). For `O=C1CCCc2occ(C(=O)N3CCc4[nH]nc(Cc5ccccc5)c4C3)c21`, the fold change was 0.979 (inactive). With `CC(=O)NCC1CN(c2ccc(N3CCOCC3)c(F)c2)C(=O)O1` (stereo unspecified) the fold change was 0.917 (inactive) and 0.981 (inactive). In the case of `Cc1cc2nc3[nH]c(=O)[nH]c(=O)c3nc2cc1C`, the fold change is reported as 0.917 (inactive). In the case of `Cc1nn(C)cc1-c1ccnc(NCc2nc(-c3ccccc3)no2)n1`, the fold change is reported as 0.84 (inactive). For `CCCc1cn(CC2CCCN(C(=O)c3nc4ncccn4n3)C2)nn1` (stereo unspecified), the fold change was 0.866 (inactive). In the case of `Cc1cn(C2C=CC(CO)O2)c(=O)[nH]c1=O` (stereo unspecified), the fold change is reported as 0.962 (inactive) and 0.935 (inactive). In the case of `c1ccc2c(CCc3ccncc3)c[nH]c2c1`, the fold change is reported as 0.863 (inactive). In the case of `CN1CCN(Cc2ccc(-c3nc(-c4cccnc4)cc(=O)[nH]3)cc2)CC1`, the fold change is reported as 0.911 (inactive). In the case of `COc1ncccc1C(=O)N1CCOc2ccccc21`, the fold change is reported as 1 (inactive). For `COc1ccc(F)c(-c2cccc(N)n2)c1`, the fold change was 0.864 (inactive). In the case of `O=C1CN(C(=O)c2ccncc2)CCN1Cc1ccc2c(c1)OCO2`, the fold change is reported as 0.914 (inactive). In the case of `Cc1nc(NC(=O)NCc2cccc(Cl)c2)nn1C`, the fold change is reported as 0.889 (inactive). In the case of `NC(=O)Cc1c[nH]c2ccccc12`, the fold change is reported as 0.914 (inactive). In the case of `Cc1ncsc1-c1ccn(CC(=O)Nc2ccnn2Cc2cccs2)n1`, the fold change is reported as 0.798 (inactive). For `Nc1ccn(C2CCC(CO)O2)c(=O)n1` (stereo unspecified), the fold change was 0.958 (inactive) and 0.921 (inactive).

Same assay, conditions: A549 miR-34 inducible, Hoechst nuclei count, 48 h; measured here: relative caspase fold change +Dox/-Dox
Work on `CCOC(=O)c1c(C)nn(-c2ccc(OC)cc2)c1C` yielded a fold change of 0.849. Compound `O=c1c(-c2ccc(O)cc2)coc2cc(OC3OC(CO)C(O)C(O)C3O)ccc12` (stereo unspecified) has a fold change of 0.687. For `O=C(O)Cc1c[nH]c2ccccc12`, the fold change was 0.9. `O=C(O)c1cnc(-c2ccccc2)[nH]1` showed a fold change of 0.271. Compound `O=C(Nc1c[nH]c2ccccc12)c1cc(-c2ccc(F)cc2)n[nH]1` has a fold change of 1.42. `Cc1ccc2c(C(=O)N(C)C(C)C)cc(-c3cnc(C(C)C)nc3)nc2c1` gave a fold change of 1.5. Work on `COc1cc(F)c(-c2nc3c(cnn3Cc3cccs3)[nH]2)c(F)c1` yielded a fold change of 1.31. In the case of `Cc1ccc(Sc2cccc3nc(N)nc(N)c23)cc1`, the fold change is reported as 0.775. `CCn1c2ccccc2c2cc(CNC)ccc21` gave a fold change of 0.773. For `CN(C)C(=O)CN(C)C(=O)c1cccc(Nc2ncnc3c2cnn3C)c1`, the fold change was 1.54. In the case of `Cn1c(=O)c2c(nc(N3CCNCC3)n2Cc2ccccc2)n(C)c1=O`, the fold change is reported as 0.525. Compound `O=c1cc(-c2ccccc2)oc2ccccc12` has a fold change of 0.735. `O=c1[nH]c(=O)c2[nH]cnc2[nH]1` gave a fold change of 0.584. `Cc1ccc(-n2cc(-c3nc4c(cnn4Cc4cccnc4)[nH]3)cn2)cc1` gave a fold change of 2.02. In the case of `CN(C)c1ccc(N=Nc2ccccc2C(=O)O)cc1`, the fold change is reported as 0.761. `CCCn1ncc(-c2ccnc(NCc3cc(CC)no3)n2)c1C` gave a fold change of 1.57. Work on `CCc1nc(NC(=O)NC(c2ccccc2)c2ccccc2)nn1C` yielded a fold change of 1.04. `NS(=O)(=O)c1ccc(CCC(=O)O)cc1` gave a fold change of 0.214. For `O=C(O)CCCCc1ccccc1`, the fold change was 0.396. With `O=c1[nH]cnc2c1ncn2C1CCC(CO)O1` (stereo unspecified) the fold change was 1.69 and 1.3. `Cc1cc(-c2cnn(C)c2)nc(N)n1` showed a fold change of 1.79. Compound `O=C(O)c1ccccc1C(=O)O` has a fold change of 0.755. `O=C(O)c1cnn(-c2ccccc2)c1` showed a fold change of 0.82. For `CC1OC(OCC2OC(Oc3c(-c4ccc(O)c(O)c4)oc4cc(O)cc(O)c4c3=O)C(O)C(O)C2O)C(O)C(O)C1O` (stereo unspecified), the fold change was 1.42 and 0.851. Work on `O=C1CCCc2occ(C(=O)N3CCc4[nH]nc(Cc5ccccc5)c4C3)c21` yielded a fold change of 0.441. With `CC(=O)NCC1CN(c2ccc(N3CCOCC3)c(F)c2)C(=O)O1` (stereo unspecified) the fold change was 1.72 and 0.989. Compound `Cc1cc2nc3[nH]c(=O)[nH]c(=O)c3nc2cc1C` has a fold change of 0.188. `Cc1nn(C)cc1-c1ccnc(NCc2nc(-c3ccccc3)no2)n1` showed a fold change of 1.25. In the case of `CCCc1cn(CC2CCCN(C(=O)c3nc4ncccn4n3)C2)nn1` (stereo unspecified), the fold change is reported as 1.31.

Reference: PubChem BioAssay
